A selection: hits, their analogues and other compounds. The true share with any hit is near 10%.
HEK cytotox: kills HEK 293 cells; HEK 293 viability, ATP luminescence (CellTiter-Glo), 48-72 h; Potency, µM (highest dose often 115 µM), without a hit: top-dose activity change, negative = cytotoxicity, actives largely listed as inhibitors; actives 6.6% (n = 94,000); AID 1345083; also: % is scaled to controls: 0 for no effect and ±100 for the full control effect; nearly all actives have a fitted effect of over 60% in size
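Cells seeded first (HEK 293, 250 cells/well), then compound added by pintool. Incubation ran 48 or 72 hr at 37 degree Celsius. CellTiter-Glo was added and luminescence imaged after 10 min at room temperature.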
GPT2 inhibitor: inhibitors of human GPT2 alanine aminotransferase | Q8TD30 | Recombinant GPT2, coupled pyruvate oxidase/HRP Amplex Red fluorescence | Potency, µM (series often up to 57.7 µM), for the others: at the top dose activity change, negative = inhibition, hits mostly inhibitors | actives 0.25% (n = 100,000) | AID 1671188; also: % is scaled to controls: 0 for no effect and ±100 for the full control effect; nearly all actives have a fitted effect of over 60% in size
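Fluorescence of coupled pyruvate oxidase/HRP/Amplex Red system (50uM Amplex, 30 min, dark) reports pyruvate formed by GPT2. Enzyme reaction: 10ng/uL GPT2, 2mM L-alanine, 250uM a-KG, 30 min room temperature, pH 7.5; 50uM AOA control.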
FLuc inh-1: Photinus pyralis luciferase inhibition; actives 2.5% (n = 76,000); Potency, µM (titrated, usually from 115 µM), most hits filed as inhibitors; purified P. pyralis luciferase, luminescence, biochemical; also: % is scaled to controls: 0 for no effect and ±100 for the full control effect; nearly all actives have a fitted effect of over 65% in size
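Purified 10nM P. pyralis luciferase with 10uM D-luciferin and 10uM ATP in 50mM Tris acetate pH 7.5, 10mM Mg acetate, 0.01% Tween-20, 0.05% BSA. qHTS titration; luminescence read by CCD imager.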
NPR1 antag: antagonists of human natriuretic peptide receptor Npr1; P16066; HEK293 hNpr1 GloSensor cGMP, ANP-stimulated luminescence; Potency, µM (doses to about 46.3 µM), for inactives: at the top dose activity change, negative = inhibition, hits mostly inhibitors; actives 1.6% (n = 76,000); AID 1347048; calls by dose curve; also: % is scaled to controls: 0 for no effect and ±100 for the full control effect; nearly all actives have a fitted effect of over 60% in size
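HEK293 cells stably expressing human Npr1 and cGMP GloSensor pGS-40F, loaded 2 h with 2% GloSensor reagent, given compound 30 min at room temperature. Luminescence read before and 20 min after 0.1 nM hNppA.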
NIH3T3 tox: cytotoxic compounds in NIH 3T3 cells. NIH 3T3 viability, CellTiter-Glo ATP luminescence, 48-72 h. Potency, µM (doses to about 96.7 µM), inactives show top-dose activity change, negative = cytotoxicity, most hits filed as inhibitors. actives 4.3% (n = 94,000). AID 1345082; also: % is scaled to controls: 0 for no effect and ±100 for the full control effect; nearly all actives have a fitted effect of over 55% in size
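Cytotoxicity is measured as loss of cellular ATP: NIH 3T3 cells (400/well) are exposed to compound for 48 or 72 hr at 37 °C, then CellTiter-Glo luminescence is imaged after 10 min at room temperature.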
FLuc SDR no ATP: binders stabilizing firefly luciferase, without ATP. shares compounds with FLuc inh-1. Purified FLuc-C-HiBiT, Nano-Glo HiBiT luminescence, no ATP. Potency, µM (titrated, usually from 32.7 µM), inactives show at the top dose activation (signal gain), usual class: activators. actives 7.8% (n = 1,300); also: nearly all actives have a fitted effect of over 55% in size
FLuc SDR ATP: binders stabilizing firefly luciferase, plus ATP. purified FLuc-C-HiBiT + ATP, HiBiT complementation luminescence. actives 8.7% (n = 1,300). shares compounds with FLuc inh-1. Potency, µM (doses to about 32.7 µM), for inactives: at the highest dose activation (gain of signal), most hits filed as activators;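 also: signal reports ligand binding via conformational change of the enzyme rather than luciferase catalysis; % of control where 0% means no effect; nearly all actives have a fitted effect of over 55% in size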
FLuc inh-2: inhibitors of firefly luciferase enzymatic activity; shares compounds with FLuc inh-1; purified FLuc-C-HiBiT enzyme, luciferin luminescence; Potency, µM (titrated, usually from 32.7 µM), for the others: at the highest dose activity change, negative = inhibition, usual class: inhibitors; actives 42% (n = 1,300); also: % is scaled to controls: 0 for no effect and ±100 for the full control effect; nearly all actives have a fitted effect of over 70% in size
An asterisk follows results filed as active; [ ] = dose if it differs, or a comment. Unless noted, calls follow the shape of the dose curve; as a rule, active = well fitted curve in the direction sought with a large enough effect; inconclusive = small, poorly fitted or top-dose-only effect, or another doubt; inactive = no such curve, though single readings can be large; an effect the other way counts as inactive or inconclusive. Potency is read from the fitted curve at half-maximal effect.

`Cc1ccc(NCc2nc3ccccc3n2CCOc2ccccc2)cc1` gave FLuc SDR no ATP 22%, FLuc SDR ATP 15% and FLuc inh-2 inconclusive.
`COc1ccc(OCC(=O)Nc2ccc(O)c(-c3nc4ccccc4s3)c2)cc1` gave FLuc SDR no ATP 13%, FLuc SDR ATP 10% and FLuc inh-2 -14%.
Screening O=C(NCc1ccc(C(F)(F)F)cc1)[C@@H]1CCCN1c1nccc(Nc2ccccc2Cl)n1 returned HEK cytotox inconclusive, GPT2 inhibitor -10% and NIH3T3 tox inconclusive.
For COc1ccc(-c2noc(N3CCc4ccccc43)n2)cc1 the results were HEK cytotox 0%, GPT2 inhibitor inactive, FLuc inh-1 1.6µM*, NPR1 antag inconclusive, NIH3T3 tox -10%, FLuc SDR no ATP 25%, FLuc SDR ATP inconclusive and FLuc inh-2 3.1µM*.
Cc1ccc(C2Cn3nnc(C(=O)N4CCC(C(=O)NCc5ccncc5)CC4)c3CO2)cc1 (stereo unspecified) was read as HEK cytotox 1%, GPT2 inhibitor 1%, FLuc inh-1 14µM*, NPR1 antag -4%, NIH3T3 tox -29%, FLuc SDR no ATP 7%, FLuc SDR ATP inconclusive and FLuc inh-2 inconclusive.
`COc1ccc2nc(-c3cccc(C(C)=O)c3)sc2c1` gave FLuc SDR no ATP 12µM*, FLuc SDR ATP inconclusive and FLuc inh-2 1.2µM*.
COc1ccc(Nc2cc(C(=O)NC3CCC(C)CC3)c3ccccc3n2)cc1OC (stereo unspecified) was read as FLuc SDR no ATP 21%, FLuc SDR ATP 13% and FLuc inh-2 -4%.
For COC(=O)c1ccc2c(c1)/C(=C/c1cc(Br)c(O)c(Br)c1)C(=O)N2 the results were FLuc SDR no ATP 5%, FLuc SDR ATP 2% and FLuc inh-2 9.9µM*.
For Brc1ccccc1-n1ncc2c1ncn1nc(Cc3ccccc3)nc21 the results were FLuc SDR no ATP 16%, FLuc SDR ATP 10% and FLuc inh-2 -11%.
`Cc1ccc(-n2ncc3c(N4CCCC(C)C4)ncnc32)c(C)c1` (stereo unspecified) gave FLuc SDR no ATP 29%, FLuc SDR ATP 20% and FLuc inh-2 11µM*.
Cc1ccc(C(=O)NC2CCN(Cc3ccc(-c4ccsc4)cc3)C2)cc1 (stereo unspecified) was read as HEK cytotox -15%, GPT2 inhibitor 2% and NIH3T3 tox -14%.
Cc1ccc(NC(=O)N2CCCC(c3noc(COc4ccccc4)n3)C2)cc1C (stereo unspecified) was read as HEK cytotox inconclusive, GPT2 inhibitor inactive, FLuc inh-1 4µM*, NPR1 antag -17%, NIH3T3 tox inconclusive, FLuc SDR no ATP 25%, FLuc SDR ATP 16% and FLuc inh-2 8.8µM*.
For Cc1ccc(-c2nccn3cc(C(=O)O)nc23)cc1 the results were HEK cytotox 3%, GPT2 inhibitor -12%, FLuc inh-1 inactive, NPR1 antag 0% and NIH3T3 tox inconclusive.
Cc1ccc(NC(=O)N2Cc3[nH]cnc3C[C@H]2c2nc(-c3ccncc3)no2)cc1 was read as HEK cytotox inactive, GPT2 inhibitor -5%[88.5 µM], FLuc inh-1 inactive, NPR1 antag -4%[70.6 µM] and NIH3T3 tox 2%[174 µM].
